# Data: ChEMBL document CHEMBL3988442, “University of Dundee, Small-Polar-MMV Screening Library” (2021)
# In all, about 38,000 compounds went through this assay and about 1,200 (3.2%) showed an effect of 50% or more. The median lay at about -58%. Only a selection was taken, and strong results are over-represented in it overall.
# Test system: Plasmodium falciparum
# Assay: Calibr Malaria Delayed Death Assay SOP
# Type: functional, organism-based
# Set-up: scale not given: in the data most compounds retested in dose-response had high values
# Details: concentration 4.99e-06 (unit not given; other assays of the set use mol/L)
row,SMILES,Percent Effect [%]
1,COc1ccc(C(=O)Nc2ccc3ncn(C(C)C)c(=O)c3c2)cc1,33.29
2,O=C(C1CCCO1)N1CCCC2(CCN(c3cccnc3)CC2)C1.O=C(O)C(F)(F)F (stereo not given),-72.8
3,COCCn1cnc2ccc(NC(=O)CCCn3cccn3)cc2c1=O,-21.82
4,CCn1ncc2c1C(COC)N(C(=O)c1ccsc1)CC2.O=C(O)C(F)(F)F (stereo not given),-121.1
5,CC(C)Nc1ncccc1C(=O)NCc1ncc[nH]1,-116.1
6,NC(=O)NC(=O)CCN1CCN(c2nccs2)CC1,-12.95
7,CCN1CCN(S(=O)(=O)c2cc(Cl)c(Cl)cc2C)CC1,69.76
8,COc1ccc(N2CCN(C(=O)CCc3n[nH]c(C)n3)CC2=O)cc1,-47.6
9,Cc1ccccc1-n1cc(-c2ccnc(NC(CO)C(C)C)n2)cn1 (stereo not given),25.15
10,CC(C)N1CCC(CNC(=O)CCc2cc(F)ccc2F)C1 (stereo not given),6.837
11,Cc1nc(CNC2CCCN(c3cccnn3)C2)no1 (stereo not given),-95.1
12,CS(=O)(=O)CCN1CCC(Nc2c(Cl)cccc2C#N)CC1,-32.59
13,CC(O)CN1CCN(C(=O)CCOC(C)C)CC1 (stereo not given),-34.58
14,Cn1cc(CNC(=O)C2CCCN(Cc3cccc(F)c3)C2)cn1 (stereo not given),-63.48
15,Cc1c(-c2cc(C(F)(F)F)nc(N3CCC(N)CC3)n2)cnn1C,19.65
16,CC(C)c1nccc(C2(c3ccccc3Cl)CCNCC2)n1,83.06
17,COc1ccc(C2CCCN2C(=O)NCCCn2cccn2)cc1 (stereo not given),-95.69
18,Cc1cc(Br)ccc1C(=O)NCCN1CCCCCC1,28.4
19,COC(=O)c1ccc2c(-c3ccnc(N[C@@H](C)CO)n3)c[nH]c2c1,-32.75
20,CN(C)CC(C)(O)CNC(=O)Nc1sc2ccccc2c1Cl (stereo not given),61
21,COCCN1C[C@@H]2[C@@H](OC)CCN(Cc3ccncc3)[C@@H]2C1.O=C(O)C(F)(F)F.O=C(O)C(F)(F)F.O=C(O)C(F)(F)F,24.39
22,COc1c(C)cnc(CSc2nnc(NC3CC3)s2)c1C,-80.23
23,CN(C)Cc1ccccc1CN(C)c1ncnc2[nH]ccc12,27.74
24,CCOCC(O)CN1CCN(C(=O)c2ccc(OC)cc2)CC1 (stereo not given),-30.2
25,CCc1cnc(C)nc1N1CCC(Cc2cccc(C(=O)O)c2)C1 (stereo not given),-30.8

row,SMILES,Percent Effect [%]
1,CN(C)CC1CSCCCN1S(=O)(=O)c1ccc(C(F)(F)F)cc1 (stereo not given),60.28
2,CCN(Cc1ccncc1)C(=O)CCn1c(C)cc2ccccc21,55.24
3,CCOc1ccc2ccccc2c1CNCC1CCNCC1.Cl.Cl,91.29
4,CN1CCCc2c1nc1c(c2N)CCC1,-51.79
5,CCOc1cccc(CNC(=O)NCC(O)c2cccc(F)c2)c1 (stereo not given),-6.007
6,CSCCC(Nc1nc(C)cc(C)n1)C(=O)NC(C)(C)CO (stereo not given),-11.3
7,Cc1ccc(S(=O)(=O)NCCc2ccoc2)s1,-129
8,Cl.NC(=O)N1CC2(CCNCC2)c2cc(Cl)ccc21,-64.91
9,COc1c(CNC2(c3noc(C)n3)CCC2)c(C)nn1C.Cl,-62.55
10,COc1ncc(C2(O)CCN(Cc3cc(F)ccc3F)CC2)c(OC)n1.Cl,-42.34
11,Cc1ccc(C(=O)N2CC(=O)N(Cc3cccs3)CC(O)C2)cc1 (stereo not given),-71.11
12,Cc1cc(C)cc(NC(=O)c2cnc(N3CCN(C)CC3)nc2C)c1,-105.5
13,CN(Cc1ccccc1-n1cccn1)c1nc(N)nc2c1CCNCC2,-16.16
14,NC(=O)CN(C(=O)c1c[nH]c2ncccc12)C1CCCC1,-54.97
15,CC(C)c1nccn1CC1CCCN1Cc1nc2ccccc2n1C (stereo not given),20.35
16,CN(C)c1nc2c(c(N3CCc4ccccc4C3)n1)CCNC2,30.67
17,Cn1c(CN2CCOCC2)cc(=O)c(O)c1CN1CCCC1,-211.8
18,CN(Cc1ccccc1)CC1CC2(CO1)CN(Cc1cnn(C)c1)C2 (stereo not given),50.64
19,Cc1ccccc1-c1cc(NC(=O)CC(C)C)n(CCO)n1,-65.33
20,O=C(O)C(F)(F)F.c1cnc(N2CCOC3(CCN(CC4CCOC4)CC3)C2)nc1 (stereo not given),-16.11
21,CNc1cc(N2CCCC2CNCc2cccc(C#N)c2)ncn1 (stereo not given),-40.51
22,CN1CCC2(CCCN(S(=O)(=O)c3ccc(-c4cnco4)s3)C2)C1 (stereo not given),50.7
23,COCC(O)CN(C)c1ccnc2ccc(Cl)cc12 (stereo not given),-46.57
24,COc1ccc(F)c(CN2CCCC(O)(CNCc3ccon3)C2=O)c1 (stereo not given),-23.9
25,Cc1ccc(-n2ncc(C(=O)N(C)C3CCN(C)CC3)c2N)cc1C,-13.94
